# Activity calls are given as the source filed them. How the source made its calls: active means hit-call score of the fitted dose curve at least 0.9, where 1 is the maximum; inactive means score below 0.9.
# Read-out: Forkhead box O1 (FOXO1), FOXO1 (gene 2308)
# Experiment: LTEA_HepaRG_FOXO1: Life Technologies and Expression Analysis (LTEA) Assay for Forkhead box O1 (FOXO1) using HepaRG (AID 2283456)
# Conditions: mRNA level, 48 h; actives raise or lower the signal
# Method in brief: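 Differentiated human HepaRG cells in serum-free induction medium were exposed in duplicate for 48 h to eight half-log concentrations (top 100 uM, 0.5% DMSO). FOXO1 mRNA was measured by TaqMan qRT-PCR, normalised to ACTB, GAPDH and POLR2A, and fitted bidirectionally against DMSO.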
Compound,outcome,AC50
O=c1c(-c2ccc(O)cc2)coc2cc(O)ccc12,inactive,–
Oc1cccc(O)c1,inactive,–
O=[N+]([O-])c1ccc(O)cc1,inactive,–
CCC(=C(c1ccc(O)cc1)c1ccc(OCCN(C)C)cc1)c1ccccc1,–,82.6 µM (active)
C#C[C@]1(O)CC[C@H]2[C@@H]3CCC4=CC(=O)CC[C@@H]4[C@H]3CC[C@@]21C,inactive,–
COC(=O)CCCCC(=O)OC,inactive,–
CCCCCCCCCCCCc1ccccc1S(=O)(=O)O,–,88.4 µM (active)
CC(=O)CC(C)(C)O,inactive,–
C[C@@H]1C[C@H]2[C@@H]3CCC4=CC(=O)C=C[C@]4(C)[C@@]3(F)[C@@H](O)C[C@]2(C)[C@@]1(O)C(=O)COP(=O)(O)O,inactive,–
CC1=C(/C=C/C(C)=C/C=C/C(C)=C/C(=O)O)C(C)(C)CCC1,inactive,–
O=C(O)c1ccccc1C(c1ccc(O)cc1)c1ccc(O)cc1,inactive,–
Nc1cccc2c(N)cccc12,inactive,–
CC(O)CO (stereo unspecified),inactive,–
c1ccc2c(c1)ccc1ccccc12,inactive,–
CCCCCCCCOC(=O)CCCCCCCCC(=O)OCCCCCCCC,inactive,–
Oc1cc2ccccc2c2ccccc12,inactive,–

Compound,outcome,AC50
CC(C)(C)c1cccc(C(C)(C)C)c1O,inactive,–
Cc1cc(C)c(O)c(C)c1,inactive,–
CCN(CC)CCNc1ccc(CNC=O)c2sc3ccc(OC)cc3c(=O)c12,–,13.3 µM (active)
Cc1cc(CCN2CCN(c3nsc4ccccc34)CC2)cc2c1NC(=O)CC2(C)C,inactive,–
CN(C)C=O,inactive,–
OC1CCCCC1,inactive,–
CC(=O)NC1(c2cccc(F)c2)CCN(CC[C@@]2(c3ccc(Cl)c(Cl)c3)CN(c3ccccc3)C(=O)CO2)CC1,inactive,–
CCCCCCCCCCCCN1CCCC1=O,inactive,–
CCCCCCCCCCCCCCCS(=O)(=O)Oc1ccccc1,inactive,–
N#C[C@@H]1CC(F)(F)CN1C(=O)CNC1CC2CCC(C1)N2c1ncccn1 (stereo partly specified),inactive,–
O=C(O)Cc1cc(I)c(Oc2cc(I)c(O)c(I)c2)c(I)c1,–,50.7 µM (active)
CN1CCN(c2ccccc2/C=C2\SCCN(c3ccc(Cl)c(Cl)c3)C2=O)CC1,–,90.3 µM (active)
CCCCC(CC)COC(=O)CCCCC(=O)OCC(CC)CCCC (stereo unspecified),inactive,–
CCCOC(=O)c1ccc(O)cc1,inactive,–
CCCCCCC(=O)O,inactive,–

# Read-out: not listed separately
# Experiment: CEETOX_H295R_TESTO: CeeTox H295R High-throughput Steroidogenesis Assay for Testosterone (TESTO) (AID 2283457);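 on AC50: cells exposed to chemicals for 48 h before medium collection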
# Conditions: actives raise or lower the signal
# Method in brief: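 Testosterone secreted into the medium over 48 h by H295R cells (maximum passage 10) was quantified by LC-MS/MS after MTBE extraction. Fitted in both directions against DMSO, with concentrations diluted until MTT viability was ≥70%.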
Compound,AC50,outcome
O=c1c(-c2ccc(O)cc2)coc2cc(O)ccc12,16.4 µM (active),–
CCC(=C(c1ccc(O)cc1)c1ccc(OCCN(C)C)cc1)c1ccccc1,–,inactive
O=C(O)c1ccccc1C(c1ccc(O)cc1)c1ccc(O)cc1,–,inactive
Nc1cccc2c(N)cccc12,–,inactive
c1ccc2c(c1)ccc1ccccc12,56.2 µM (active),–

# — PubChem BioAssay (EPA / NIEHS)
